Measurements as given in PubChem BioAssay (NCATS).
“And” between values parts separate entries of the source, which are not always exact repeats. Identical values can stand only once. Inconclusive results are not listed. Entries that show only a call come without a potency. The source made the active and inactive calls. The call rests on the fitted dose curve; in most records, active means well fitted curve in the direction sought with a large enough effect; inconclusive means small, poorly fitted or top-dose-only effect, or another doubt; inactive means no such curve, though single readings can be large; an effect the other way counts as inactive or inconclusive.

How the values were obtained:
[1] = P-glycoprotein substrates identified in KB-8-5-11 adenocarcinoma cell line, qHTS therapeutic library screen (AID 1346987); further: nearly all actives have a fitted effect of over 65% in size; further: potency means the concentration at half of the fitted maximal effect
Outline: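 P-gp-mediated resistance screen: KB-8-5-11 cells treated 72 h with compounds in dose-response. CellTiter-Glo viability.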

[2] = qHTS of pediatric cancer cell lines to identify multiple opportunities for drug repurposing: Primary screen for TC32 cells (AID 1347089); further: nearly all actives have a fitted effect of over 60% in size
Outline: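 A viability screen of TC32 cells was run over 48 h, with primary MIPE doses spanning 0.78 nM–46 µM and NPC doses 0.59 nM–46 µM. ATP luminescence (CellTiter-Glo) served as the read-out.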

[3] = qHTS of pediatric cancer cell lines to identify multiple opportunities for drug repurposing: Primary screen for DAOY cells (AID 1347090); further: nearly all actives have a fitted effect of over 55% in size; further: potency means the concentration at half of the fitted maximal effect
Outline: (§1)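 Eight- or eleven-point concentration series, 48 h treatment at 37 degrees C in growth media; readout CellTiter-Glo luminescence. Potency and efficacy were taken from the concentration-response curves.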

[4] = qHTS of pediatric cancer cell lines to identify multiple opportunities for drug repurposing: Primary screen for SJ-GBM2 cells (AID 1347091); further: potency means the concentration at half of the fitted maximal effect
Outline: as §1

[5] = qHTS of pediatric cancer cell lines to identify multiple opportunities for drug repurposing: Primary screen for A673 cells (AID 1347092); further: nearly all actives have a fitted effect of over 45% in size; further: potency means the concentration at half of the fitted maximal effect
Outline: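 Titration-based qHTS on A673 cells: MIPE compounds spanned 11 points (0.78 nM to 46 µM final), NPC compounds 8 points (0.59 nM to 46 µM final). Viability after 48 h was measured by ATP luminescence.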

[6] = qHTS of pediatric cancer cell lines to identify multiple opportunities for drug repurposing: Primary screen for BT-37 cells (AID 1347094); further: potency means the concentration at half of the fitted maximal effect
Outline: (§2)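 Primary screen of approved and investigational compounds on cells in growth media at 37 degrees C, 5% CO2. MIPE set at 11-point and NPC set at 8-point dilutions; viability scored by ATP-based luminescence at 48 hours.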

[7] = qHTS of pediatric cancer cell lines to identify multiple opportunities for drug repurposing: Primary screen for NB-EBc1 cells (AID 1347095); further: potency means the concentration at half of the fitted maximal effect
Outline: as §2

[8] = qHTS of pediatric cancer cell lines to identify multiple opportunities for drug repurposing: Primary screen for U-2 OS cells (AID 1347096); further: nearly all actives have a fitted effect of over 50% in size
Outline: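 Cells (500-1,000/well) in growth media were settled 5 h at 37 degrees C, then given compounds for 48 h. Viability was read as CellTiter-Glo luminescence. Primary runs used MIPE at 11 points (0.78 nM-46 µM) and NPC at 8 points (0.59 nM-46 µM); follow-ups used 11 points.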

[9] = qHTS of pediatric cancer cell lines to identify multiple opportunities for drug repurposing: Primary screen for Saos-2 cells (AID 1347097); further: nearly all actives have a fitted effect of over 40% in size; further: potency means the concentration at half of the fitted maximal effect
Outline: as §2

[10] = qHTS of pediatric cancer cell lines to identify multiple opportunities for drug repurposing: Primary screen for SK-N-MC cells (AID 1347093); further: potency means the concentration at half of the fitted maximal effect
Outline: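 Metabolically active cells were quantified by ATP-dependent luminescence (CellTiter-Glo, 15 min at room temperature) following 48 h treatment. Cells had been plated at 500-1,000 per well and settled for 5 h beforehand.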

[11] = qHTS of pediatric cancer cell lines to identify multiple opportunities for drug repurposing: Primary screen for SK-N-SH cells (AID 1347098); further: nearly all actives have a fitted effect of over 65% in size; further: potency means the concentration at half of the fitted maximal effect
Outline: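 Cells (500-1,000/well) rested 5 h, then received compounds for 48 h; metabolically active cells were measured by CellTiter-Glo luminescence. Final concentrations spanned up to 46 µM (MIPE, 11-point) or 0.59 nM-46 µM (NPC, 8-point) in primary screens, 11-point in follow-ups.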

[12] = NS1 protein of Zika virus - qHTS assay to identify small molecule inhibitors in human HEK 293 cells (AID 1347053); further: series mostly up to about 46 µM; nearly all actives have a fitted effect of over 55% in size
Outline: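 HEK 293 cells pretreated with compound for 1 h, then infected with ZIKV MR766 (MOI 0.5) for 24 h at 37 C. NS1 detected by TR-FRET with two anti-NS1 antibodies; normalized to uninfected (0%) and infected (100%) wells.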

SMILES | Potency [1] | Potency [2] | Potency [3] | Potency [4] | Potency [5] | Potency [6] | Potency [7] | Potency [8] | Potency [9] | Potency [10] | Potency [11] | Potency [12]
OC1C(O)C(O)C(O)C(O)C1O (stereo unspecified) | inactive | inactive | inactive | inactive | inactive | inactive | inactive | inactive | inactive |  |  | 
CCCCC(CC)COC(=O)c1ccc(N(C)C)cc1 (stereo unspecified) | inactive | inactive | inactive | inactive | inactive | inactive | inactive | inactive | inactive | inactive | inactive | 
Cc1c(-c2ccccc2)oc2c(C(=O)OCCN3CCCCC3)cccc2c1=O | inactive | inactive | inactive | inactive | inactive | inactive | inactive | inactive | inactive | inactive |  | 
CC(C)(C)NC[C@H](O)COc1cccc2c1CCCC2=O | inactive | inactive | inactive | inactive | inactive | inactive | inactive | inactive | inactive | inactive |  | 
CC1=C(C(=O)O)N2C(=O)[C@@H](NC(=O)[C@H](N)c3ccccc3)[C@H]2SC1 | inactive | inactive | inactive | inactive | inactive | inactive | inactive | inactive | inactive | inactive | inactive | 
O=C(Nc1ncc([N+](=O)[O-])s1)c1cccs1 | 16.4 µM (active) |  | 16.8 µM (active) |  |  | 24.6 µM (active) |  |  |  |  | 24.4 µM (active) | inactive
O=C(CCN1CCN2CCCC2C1)N1c2ccccc2Sc2ccc(Cl)cc21 (stereo unspecified) | inactive | inactive | inactive | inactive | inactive | inactive | inactive | inactive |  | inactive | inactive | 
O=C1C(O)=C(O)C(=O)C(O)=C1O | inactive | inactive | inactive | inactive | inactive | inactive | inactive | inactive | inactive | inactive | inactive | 
CC(=O)Nc1ncc([N+](=O)[O-])s1 | inactive | inactive | inactive | inactive | inactive | inactive | inactive | inactive | inactive |  | inactive | 
Cc1cc(CC(=O)O)c(C)n1-c1ccc(Cl)cc1 | inactive | inactive | inactive | inactive | inactive | inactive | inactive | inactive | inactive |  | inactive | 
Nc1ccc(S(=O)(=O)Nc2cnc3ccccc3n2)cc1 | inactive | inactive | inactive | inactive | inactive | inactive | inactive | inactive | inactive | inactive |  | 
O=C(Nc1cccc(C2=NCCN2)c1)Nc1cccc(C2=NCCN2)c1 | inactive | inactive | inactive | inactive | inactive | inactive | inactive | inactive | inactive |  | inactive | 
NCCNC(=O)c1ccc(Cl)cn1 | inactive | inactive | inactive | inactive | inactive | inactive | inactive | inactive | inactive | inactive | inactive | 
CC[C@]12CCCN3CCc4c(n(c5ccccc45)C(=O)C1)[C@@H]32 | 5.56 µM (active) and 5.8 µM (active) |  |  | 5.96 µM (active) | 10.6 µM (active) |  | 1.88 µM (active) | inactive | 13.3 µM (active) | 5.96 µM (active) |  | inactive
O=C(Nc1ccc([N+](=O)[O-])cc1)Nc1ccc([N+](=O)[O-])cc1 | inactive | inactive | inactive | inactive | inactive | inactive | inactive | inactive |  | inactive |  | 
CN1CCN(C2=Nc3ccccc3Sc3ccc(Cl)cc32)CC1 |  | inactive | inactive | inactive | inactive | inactive | inactive | inactive | inactive | inactive |  | inactive
N#C/C(=C1\SCC(c2ccccc2Cl)S1)n1ccnc1 (stereo unspecified) |  | inactive | inactive | inactive | inactive | inactive | inactive | inactive | inactive | inactive | inactive | inactive
CCCCCCCCCCCCCC[N+](C)(C)Cc1ccccc1 | inactive |  |  | 21.1 µM (active) | 13.3 µM (active) | 24.6 µM (active) |  |  | 23.7 µM (active) | 11.9 µM (active) | 30.7 µM (active) | 
COc1ccccc1N1CCN(CCCCNC(=O)c2ccc(-c3ccc(C(C)=O)cc3)cc2)CC1 |  | inactive | inactive | inactive | inactive | inactive | inactive | inactive | inactive | inactive | inactive | inactive
CO[C@]12C[C@@H](COC(=O)c3cncc(Br)c3)CN(C)[C@@H]1Cc1cn(C)c3cccc2c13 |  | inactive | inactive | inactive | inactive | inactive | inactive | inactive | inactive |  |  | inactive
COc1ccc(C(=O)c2ccccc2O)c(O)c1 |  | inactive | inactive | inactive | inactive | inactive | inactive | inactive |  |  |  | inactive
CCOC(=O)C(C#N)=C(c1ccccc1)c1ccccc1 |  | inactive | inactive | inactive | inactive | inactive | inactive | inactive | inactive | inactive |  | inactive
